Measurements: the supplement of paper PMC11172423
A number with no mark means an inactive call.

System: Madurella mycetomatis MM55
Assay: growth relative to untreated control; higher = less inhibition, active = 20 or less
Conditions: 25 µM
Experimental: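 Hyphal fragments of M. mycetomatis MM55 or F. senegalensis CBS197.79 in RPMI 1640/MOPS were exposed to each MMV COVID Box or Global Health Priority Box compound at 100 or 25 µM for 7 days at 37 °C. Viability was read with MTS (490 nm, M. mycetomatis) or resazurin (600 nm, F. senegalensis), background-corrected with a medium-only control and expressed as % growth relative to the untreated growth control. Inhibition of more than 80% was taken as growth inhibition.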

Row | SMILES | growth
1 | CO[C@@H](C(=O)N1Cc2[nH]nc(NC(=O)c3ccc(N4CCN(C)CC4)cc3)c2C1)c1ccccc1 | 94%
2 | COc1ccc2cc1Oc1ccc(cc1)C[C@H]1c3cc(c(OC)cc3CCN1C)Oc1c(O)c(OC)cc3c1[C@@H](C2)N(C)CC3 | 5.48% (active)
3 | COCC[C@H](NC(=O)c1cc2ccc(C(F)(F)F)cc2[nH]1)c1ccccc1 | 30.3%
4 | CN1CCC(N2CCC(NC(=O)c3cc4c(F)cccc4s3)CC2)CC1 | 131%
5 | CC[C@H](C)[C@H]1O[C@]2(C=C[C@@H]1C)C[C@@H]1C[C@@H](C/C=C(\C)[C@@H](O[C@H]3C[C@H](OC)[C@@H](O[C@H]4C[C@H](OC)[C@H](NC(C)=O)[C@H](C)O4)[C@H](C)O3)[C@@H](C)/C=C/C=C3\CO[C@@H]4[C@H](O)C(C)=C[C@@H](C(=O)O1)[C@]34O)O2 | 74.9%
6 | COc1cc(OC)c2c(O)nc(-c3cc(C)c(OCCO)c(C)c3)nc2c1 | 103%
7 | CC(C)c1nc(CN(C)C(=O)N[C@H](C(=O)N[C@@H](Cc2ccccc2)C[C@H](O)[C@H](Cc2ccccc2)NC(=O)OCc2cncs2)C(C)C)cs1 | 74.1%
8 | O=C(O)c1ccc2c(c1)nc(Nc1cccc(Cl)c1)c1ccncc12 | 125%
9 | CS(=O)(=O)NC1CCN(C(=O)c2ccc(Nc3nccc(-c4cc(Cl)cc(C(F)(F)F)c4)n3)cc2)C1 (stereo not given) | 122%
10 | Cc1ncc([N+](=O)[O-])n1CC(C)O (stereo not given) | 120%
11 | Cc1cccnc1Nc1cn2cc(-c3ccnc(OC(C)C)n3)ccc2n1 | 36.1%
12 | COc1cc2c3cc1Oc1c(OC)c(OC)cc4c1[C@@H](Cc1ccc(O)c(c1)Oc1ccc(cc1)C[C@@H]3N(C)CC2)N(C)CC4 | 88.9%
13 | OCCN1CCN(CCCN2c3ccccc3Sc3ccc(C(F)(F)F)cc32)CC1 | 3.76% (active)
14 | CC[C@H](Nc1ncnc2[nH]cnc12)c1nc2cccc(F)c2c(=O)n1-c1ccccc1 | 103%
15 | N#Cc1c(N)nc(NC2CC2)nc1N | 91.3%
16 | FC(F)(F)c1cc(Cl)cc(Nc2nc3cnc(NCC4CC4)nc3n2C2CCNCC2)c1 | 53.7%
17 | CC(C)(C)NC(=O)N[C@H](C(=O)N1C[C@H]2[C@@H]([C@H]1C(=O)NC(CC1CCC1)C(=O)C(N)=O)C2(C)C)C(C)(C)C (stereo not given in full) | 103%
18 | CCc1ccc2c(c1O)CCN(C)C2Cc1ccccc1Cl (stereo not given) | 21.4%
19 | CN(C)C[C]1[CH][CH][CH][C]1CNc1ccnc2cc(Cl)ccc12.[CH]1[CH][CH][CH][CH]1.[Fe] | 33.7%
20 | CCCCN(CCCC)CC(O)c1cc(Cl)cc2c1-c1ccc(Cl)cc1/C2=C/c1ccc(Cl)cc1 (stereo not given) | 107%

Same assay, conditions: 100 µM

Row | SMILES | growth
21 | CO[C@@H](C(=O)N1Cc2[nH]nc(NC(=O)c3ccc(N4CCN(C)CC4)cc3)c2C1)c1ccccc1 | 77.7%
22 | COc1ccc2cc1Oc1ccc(cc1)C[C@H]1c3cc(c(OC)cc3CCN1C)Oc1c(O)c(OC)cc3c1[C@@H](C2)N(C)CC3 | 5.12% (active)
23 | COCC[C@H](NC(=O)c1cc2ccc(C(F)(F)F)cc2[nH]1)c1ccccc1 | 52.2%
24 | CN1CCC(N2CCC(NC(=O)c3cc4c(F)cccc4s3)CC2)CC1 | 46.6%
25 | CC[C@H](C)[C@H]1O[C@]2(C=C[C@@H]1C)C[C@@H]1C[C@@H](C/C=C(\C)[C@@H](O[C@H]3C[C@H](OC)[C@@H](O[C@H]4C[C@H](OC)[C@H](NC(C)=O)[C@H](C)O4)[C@H](C)O3)[C@@H](C)/C=C/C=C3\CO[C@@H]4[C@H](O)C(C)=C[C@@H](C(=O)O1)[C@]34O)O2 | 116%
26 | COc1cc(OC)c2c(O)nc(-c3cc(C)c(OCCO)c(C)c3)nc2c1 | 72.7%
27 | CC(C)c1nc(CN(C)C(=O)N[C@H](C(=O)N[C@@H](Cc2ccccc2)C[C@H](O)[C@H](Cc2ccccc2)NC(=O)OCc2cncs2)C(C)C)cs1 | 82.2%
28 | O=C(O)c1ccc2c(c1)nc(Nc1cccc(Cl)c1)c1ccncc12 | 78.1%
29 | CS(=O)(=O)NC1CCN(C(=O)c2ccc(Nc3nccc(-c4cc(Cl)cc(C(F)(F)F)c4)n3)cc2)C1 (stereo not given) | 95.4%
30 | Cc1ncc([N+](=O)[O-])n1CC(C)O (stereo not given) | 128%
31 | Cc1cccnc1Nc1cn2cc(-c3ccnc(OC(C)C)n3)ccc2n1 | 6.2% (active)
32 | COc1cc2c3cc1Oc1c(OC)c(OC)cc4c1[C@@H](Cc1ccc(O)c(c1)Oc1ccc(cc1)C[C@@H]3N(C)CC2)N(C)CC4 | 5.99% (active)
33 | OCCN1CCN(CCCN2c3ccccc3Sc3ccc(C(F)(F)F)cc32)CC1 | 3.71% (active)
34 | CC[C@H](Nc1ncnc2[nH]cnc12)c1nc2cccc(F)c2c(=O)n1-c1ccccc1 | 83.5%
35 | N#Cc1c(N)nc(NC2CC2)nc1N | 95.4%
36 | FC(F)(F)c1cc(Cl)cc(Nc2nc3cnc(NCC4CC4)nc3n2C2CCNCC2)c1 | 4.76% (active)
37 | CC(C)(C)NC(=O)N[C@H](C(=O)N1C[C@H]2[C@@H]([C@H]1C(=O)NC(CC1CCC1)C(=O)C(N)=O)C2(C)C)C(C)(C)C (stereo not given in full) | 81.9%
38 | CCc1ccc2c(c1O)CCN(C)C2Cc1ccccc1Cl (stereo not given) | 6.23% (active)
39 | CN(C)C[C]1[CH][CH][CH][C]1CNc1ccnc2cc(Cl)ccc12.[CH]1[CH][CH][CH][CH]1.[Fe] | 39.8%
40 | CCCCN(CCCC)CC(O)c1cc(Cl)cc2c1-c1ccc(Cl)cc1/C2=C/c1ccc(Cl)cc1 (stereo not given) | 87.9%
